Reference: PubChem BioAssay AID1159580 (chemical genetic matrix, 2015)
“And” between values parts separate entries of the source, which are not always exact repeats. Equal entries are not always repeated. Among all 5,500 compounds or so, about 2,000 (36%) were called active. Not shown: some 18% with an inconclusive outcome. No stated cut-off is given here; in the data, active means normalized growth mostly below about 0.91 (no sharp cut-off); inconclusive means no clear call, values can overlap the other calls; inactive means mostly above about 0.92. The list shows a part of the results.

Assay: chemical genetic growth profiling, strain panel (AID 1159580);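 further: tested at 20 µM; growth read once vehicle control cultures reached saturation at 30 °C; 1 = growth at the plate median or of vehicle wells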
Details: S. cerevisiae deletion strains, growth OD

Measured: normalized growth

NCC(=O)CCC(=O)O
inactive: locus YAL013W, strain DEP1, stronger effect = lower value 1.01 | locus YAL021C, strain ccr4, stronger effect = lower value 1 | locus YAL026C, strain drs2, stronger effect = lower value 1.01 | locus YAL030W, strain snc1, stronger effect = lower value 0.99 | locus YBL061C, strain skt5, stronger effect = lower value 0.979 | locus YBR009C, strain hhf1, stronger effect = lower value 1.03 | locus YBR021W, strain FUR4, stronger effect = lower value 1.04 | locus YBR023C, strain chs3, stronger effect = lower value 0.995 | locus YBR171W, strain sec66, stronger effect = lower value 0.962 | locus YBR229C, strain ROT2, stronger effect = lower value 1.02 | locus YBR231C, strain swc5, stronger effect = lower value 0.968 | locus YBR279W, strain paf1, stronger effect = lower value 0.997 | locus YCL011C, strain gbp2, stronger effect = lower value 1 | locus YCL016C, strain dcc1, stronger effect = lower value 0.998 | locus YCL029C, strain bik1, stronger effect = lower value 0.995 | locus YCL061C, strain MRC1, stronger effect = lower value 0.983 | locus YCL069W, strain vba3, stronger effect = lower value 0.989 | locus YCR088W, strain abp1, stronger effect = lower value 0.987 | locus YDL005C, strain med2, stronger effect = lower value 0.96 | locus YDL035C, strain GPR1, stronger effect = lower value 1.02 | locus YDL040C, strain nat1, stronger effect = lower value 0.979 | locus YDL074C, strain BRE1, stronger effect = lower value 1.02 | locus YDL101C, strain DUN1, stronger effect = lower value 1.01 | locus YDL134C, strain PPH21, stronger effect = lower value 1.01 | locus YDL185W, strain tfp1, stronger effect = lower value 0.994 | locus YDL192W, strain arf1, stronger effect = lower value 0.992 | locus YDR001C, strain nth1, stronger effect = lower value 0.997 | locus YDR069C, strain doa4, stronger effect = lower value 0.979 | locus YDR101C, strain arx1, stronger effect = lower value 0.988 | locus YDR137W, strain rgp1, stronger effect = lower value 0.979 | locus YDR150W, strain NUM1, stronger effect = lower value 1.02 | locus YDR159W, strain sac3, stronger effect = lower value 1 | locus YDR162C, strain NBP2, stronger effect = lower value 1.01 | locus YDR195W, strain ref2 0.945 | locus YDR297W, strain sur2, stronger effect = lower value 0.99 | locus YDR318W, strain mcm21, stronger effect = lower value 0.978 | locus YDR334W, strain swr1, stronger effect = lower value 0.984 | locus YDR335W, strain msn5, stronger effect = lower value 0.995 | locus YDR388W, stronger effect = lower value 0.986 | locus YDR392W, strain spt3, stronger effect = lower value 1.05 | locus YDR502C, strain sam2, stronger effect = lower value 0.995 | locus YEL003W, strain gim4, stronger effect = lower value 0.992 | locus YEL037C, strain rad23, stronger effect = lower value 0.979 | locus YEL061C, strain CIN8 (second series), stronger effect = lower value 0.99 | locus YEL061C, strain CIN8, stronger effect = lower value 1.01 | locus YER015W, strain faa2, stronger effect = lower value 0.996 | locus YER016W, strain bim1, stronger effect = lower value 1.01 | locus YER110C, stronger effect = lower value 0.991 | locus YER111C, strain swi4, stronger effect = lower value 0.972 | locus YER155C, strain BEM2 (second series), stronger effect = lower value 0.955 | locus YER155C, strain BEM2, stronger effect = lower value 1.01 | locus YER167W, strain BCK2, stronger effect = lower value 1.01 | locus YFR010W, strain ubp6, stronger effect = lower value 0.973 | locus YGL078C, strain dbp3, stronger effect = lower value 0.99 | locus YGL086W, strain mad1, stronger effect = lower value 1 | locus YGL167C, strain pmr1, stronger effect = lower value 0.974 | locus YGL173C, strain kem1, stronger effect = lower value 0.971 | locus YGL227W, strain vid30, stronger effect = lower value 0.988 | locus YGL240W, strain doc1, stronger effect = lower value 0.965 | locus YGL248W, strain PDE1, stronger effect = lower value 1.01 | locus YGL253W, strain hxk2, stronger effect = lower value 1.01 | locus YGR078C, strain PAC10, stronger effect = lower value 1.02 | locus YGR135W, strain pre9, stronger effect = lower value 0.982 | locus YGR229C, strain SMI1, stronger effect = lower value 1.02 | locus YGR252W, strain gcn5, stronger effect = lower value 0.975 | locus YHR013C, strain ard1, stronger effect = lower value 0.964 | locus YHR027C, strain rpn1, stronger effect = lower value 1 | locus YHR030C, strain SLT2, stronger effect = lower value 1.01 and 1.03 | locus YHR079C, strain IRE1 (second series), stronger effect = lower value 0.982 | locus YHR079C, strain IRE1, stronger effect = lower value 1.03 | locus YHR094C, strain hxt1, stronger effect = lower value 0.99 | locus YHR129C, strain ARP1, stronger effect = lower value 1.01 | locus YHR142W, strain chs7, stronger effect = lower value 0.981 | locus YHR200W, strain rpn10, stronger effect = lower value 0.99 | locus YIL066C, strain RNR3, stronger effect = lower value 1.02 | locus YIL073C, strain SPO22, stronger effect = lower value 1.01 | locus YIL125W, strain kgd1, stronger effect = lower value 0.997 | locus YIR030C, strain dcg1, stronger effect = lower value 0.994 | locus YJL092W, strain hpr5, stronger effect = lower value 0.969 | locus YJL095W, strain BCK1 (second series), stronger effect = lower value 0.984 | locus YJL095W, strain BCK1, stronger effect = lower value 1.01 and 1.03 | locus YJL115W, strain asf1, stronger effect = lower value 0.967 | locus YJL129C, strain trk1, stronger effect = lower value 0.98 | locus YJL134W, strain LCB3, stronger effect = lower value 1.01 | locus YJL154C, strain vps35, stronger effect = lower value 0.979 | locus YJL164C, strain tpk1, stronger effect = lower value 1 | locus YJL166W, strain qcr8, stronger effect = lower value 0.924 | locus YJL168C, strain set2, stronger effect = lower value 0.984 | locus YJL187C, strain SWE1 (second series), stronger effect = lower value 1.01 | locus YJL187C, strain SWE1, stronger effect = lower value 0.982 | locus YJR043C, strain POL32, stronger effect = lower value 1.01 | locus YJR066W, strain TOR1, stronger effect = lower value 0.986
